MCF10A rereplic – inducers of DNA re-replication in MCF 10A breast cells | MCF 10A DNA re-replication, Hoechst nuclear intensity, 48 h | Potency, µM (top dose mostly 46.1 µM), without a hit: at the top dose activity, positive = re-replication, actives largely listed as activators | actives 2.9% (n = 350,000); also: % of control where 0% means no effect; nearly all actives have a fitted effect of over 50% in size
PINK1 modulator – changes PINK1 expression; PINK1 immunofluorescence, high-content cytometry, 24 h; Potency, µM (highest dose often 76.6 µM), without a hit: top-dose activation (PINK1 increase), most hits filed as activators; actives 0.2% (n = 410,000); AID 624263; active = well fitted activation curve with a large enough effect; inconclusive = small, poorly fitted or top-dose-only effect; cell line not stated here; also: % of control where 0% means no effect; nearly all actives have a fitted effect of over 65% in size
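PINK1 protein level read as immunofluorescence by microplate cytometer in a fixed, stained stable cell line after 24 h exposure to five compound concentrations, with CCCP as control.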
KB-V1 MDR tox – kills drug-selected multidrug resistant KB-V1 cells; KB-V1 MDR cells viability, CellTiter-Glo, 72 h; Potency, µM (highest dose often 46.1 µM), actives largely listed as cytotoxic; actives 3.4% (n = 400,000); AID 1347076; also: % is scaled to controls: 0 for no effect and ±100 for the full control effect; nearly all actives have a fitted effect of over 60% in size
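Cytotoxicity toward P-gp-expressing KB-V1 cells was determined as loss of CellTiter-Glo luminescence after 72 h at 37 degrees C. Compounds were tested in quantitative HTS format across a concentration range, with curves fitted to normalized data.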
KB-3-1 tox – KB-3-1 parental cell cytotoxicity | AID 1347075 | KB-3-1 viability, CellTiter-Glo ATP luminescence, 72 h | Potency, µM (series often up to 46.1 µM), actives largely listed as cytotoxic | actives 1.4% (n = 400,000); also: % is scaled to controls: 0 for no effect and ±100 for the full control effect; nearly all actives have a fitted effect of over 60% in size
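Cells are dispensed, compounds pinned in, plates held at 37 °C for 72 h, then CellTiter-Glo is added and luminescence read after 10 minutes. Cell line: parental KB-3-1 in phenol-red-free DMEM, 10% FBS.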
SW480 rereplic – induces DNA re-replication in SW480 colon adenocarcinoma cells. SW480 DNA re-replication, Hoechst DNA content imaging, 48 h. Potency, µM (titrated, usually from 46.1 µM), for the others: at the top dose re-replication activation, actives largely listed as activators. AID 624297. actives 1.8% (n = 340,000); also: % of control where 0% means no effect; nearly all actives have a fitted effect of over 55% in size
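Image-based DNA-content assay: after two days of treatment, nuclei were labelled with the DNA dye Hoechst and imaged, and hits were compounds raising the count of nuclei showing high fluorescence intensity.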
TSG101-PTAP inh – blocks PTAP/TSG101 interaction to inhibit HIV-1 budding; Potency, µM (doses to about 115 µM), for the others: at the top dose activity change, negative = inhibition, usual class: inhibitors; Q99816; 340,000 tested, under 10 active; Fluorescence polarization, FITC-PTAP peptide / Tsg101 binding; active = well fitted inhibition curve with a large enough effect in the main read-out, with a control signal flat, not every such curve was filed as active; inconclusive = small, poorly fitted or top-dose-only effect, or effect the other way, or a change in a side signal; inactive = no such curve, though single readings can be large or run the other way; also: % of control where 0% means no effect
Target sequence (Q99816 whole entry, looked up): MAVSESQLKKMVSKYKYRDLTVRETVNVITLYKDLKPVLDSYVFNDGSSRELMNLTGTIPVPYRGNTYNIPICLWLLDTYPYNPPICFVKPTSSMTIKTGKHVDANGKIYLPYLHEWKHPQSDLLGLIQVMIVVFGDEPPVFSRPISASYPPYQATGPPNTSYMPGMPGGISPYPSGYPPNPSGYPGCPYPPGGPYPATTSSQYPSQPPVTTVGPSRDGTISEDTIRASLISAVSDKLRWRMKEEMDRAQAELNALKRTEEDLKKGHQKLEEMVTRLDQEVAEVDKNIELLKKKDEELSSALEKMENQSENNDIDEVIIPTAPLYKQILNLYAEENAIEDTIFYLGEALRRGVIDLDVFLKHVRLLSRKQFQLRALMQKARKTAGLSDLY
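Fluorescence anisotropy tracks displacement of a FITC-tagged PTAP peptide (50 nM) from the Tsg101 binding domain (10 uM), following a 20 min room-temperature incubation at pH 7.5.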
The depositor's hits bear a star; i = inactive; u = inconclusive; x = not tested or not shown; [ ] = dose if it differs, or a comment. Sampled rows, rich in hits. Any-hit rate of the full collection: about 6.8%. Unless noted, calls follow the shape of the dose curve; as a rule, active = well fitted curve in the direction sought with a large enough effect; inconclusive = small, poorly fitted or top-dose-only effect, or another doubt; inactive = no such curve, though single readings can be large; an effect the other way counts as inactive or inconclusive. Potency is read from the fitted curve at half-maximal effect.

SMILES | MCF10A rereplic | PINK1 modulator | KB-V1 MDR tox | KB-3-1 tox | SW480 rereplic | TSG101-PTAP inh
Cc1ccc(Nc2nc(NCC3CC3)nc3ccsc23)c(C)c1 | x | u | u | 20.6µM* | x | x
O=C(N/N=C/c1ccccc1)NC1CCCCC1 | -38.3% | -0.6% | 16.4µM* | i | -87.8% | -1.7%
Cn1ccc2cc(-c3ccc4ncnc(NCc5cccs5)c4c3)ccc21 | 11.6µM* | u | u | 18.4µM* | u | -2.8%
CC(C)N(C1=N/C(=C\c2ccco2)C(=O)N1c1ccccc1)C(C)C | 7.31µM* | 16.5% | i | i | u | -1.5%
COc1cc2c(cc1NC(=O)COC(=O)[C@@H](NC(=O)c1ccccc1)C(C)C)oc1ccccc12 | 18.8% | 0.1% | 9.2µM* | i | -0.5% | -0.5%
CCOc1ccc(C(=O)Nc2nnc(S(=O)(=O)N(CC)c3ccccc3C)s2)cc1 | x | 3.5% | x | x | x | x
CCOc1ccc(OCC)c(NS(=O)(=O)c2c(C(=O)N3CCCCCC3)c(C)n(C)c2C)c1 | x | -0.3% | i | i | x | x
COc1ccc(C2SCC(=O)N2CCc2ccc(OC)c(OC)c2)cc1 (centres undefined) | 0.517µM* | 5.5% | u | u | 10.3µM* | -0.3%
COc1ccc(N(C)C(=O)c2ccc3nc(-c4ccccc4)c(-c4ccccc4)nc3c2)cc1 | u | 1.0% | 20.6µM* | u | 9.7% | -1.6%
O=C(Cc1cccs1)N(Cc1cccs1)C1(C(=O)NC2CCCC2)CCCCC1 | 13.7% | -4.2% | 8.2µM* | u | 8.5% | -8.3%
COc1ccc(-n2c(N)c(C(=O)NCc3ccco3)c3nc4ccccc4nc32)c(OC)c1 | 7.08µM* | 10.4% | i | i | 2.06µM* | -1.5%
Cc1cccc(-n2cnc3cc(C(=O)NCC4CCCO4)ccc32)c1 (centres undefined) | x | 14.7% | u | 18.4µM* | x | x
O=C(CSc1nc2ccccc2n1Cc1cccc(C(F)(F)F)c1)NCc1ccccc1 | x | u | i | i | x | x
COc1ccccc1Cn1c(C)c(C(=O)NCc2ccc(C#N)cc2)sc1=O | x | 0.0% | 16.4µM* | i | x | x
Cc1nc2c(OCc3cccc(Cl)c3)cccn2c1N(C)Cc1cccs1 | x | u | 18.4µM* | u | x | x
O=C(NCC1CCCO1)c1nn2c(C(F)(F)F)cc(-c3ccco3)nc2c1Cl (centres undefined) | 15.5% | 19.9% | i | i | 18.8% | u
O=C(NCc1ccco1)c1ccc(CS(=O)(=O)Cc2ccc(Cl)cc2)o1 | u | -6.2%[38.3 µM] | 14.6µM* | i | -6.4% | -2.3%
Cc1ccc(C(=O)O/N=C/c2c(N3CCOCC3)n(C)c3ccccc23)cc1 | u | 0.0%[38.3 µM] | u | u | u | -7.6%
Cc1cc(OC(C)C(=O)N(Cc2ccc(N(C)C)cc2)Cc2ccco2)ccc1Cl (centres undefined) | x | 2.2% | x | x | x | x
COc1ccc(-c2csc(N(CC(C)C)C(=O)c3ccco3)n2)cc1 | 18.4µM* | 9.4% | i | i | u | -1.6%
Cc1cc2c(cc1S(=O)(=O)N(CCN(C)C)Cc1ccccc1)OCC(=O)N2 | x | -1.4% | i | i | x | x
COC(=O)c1cnc(Oc2ccc(NC(=O)NC(=O)c3c(F)cccc3F)cc2)cc1C(F)(F)F | 6.1% | -0.1% | i | i | 1.4% | -1.9%
O=C(Nc1nnc(-c2ccncc2)s1)Nc1ccc(Cl)cc1Cl | x | x | i | i | x | x
CCOc1ccc(NC(=O)Nc2cc(C(C)C)c(O)cc2C)cc1 | 9.5% | 10.9% | i | i | 1.6% | -11.1%
